# In PubChem BioAssay (NCI):
# Compounds without any hit were thinned out: in the full panel of roughly 83,000, 20% have a hit.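 Results are percent growth after 48 hours of single-concentration exposure. 100 means growth as in untreated cells, lower positive values show inhibition; negative values down to -100 show cell death.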 Values without a mark were called inactive. The source made the active and inactive calls. How the source made its calls: active means growth percent below 10; inactive means the rest.
# Key:
# Assay in all cases: NCI-60 one-dose screen, 48 h (100 = growth as untreated, 0 = no growth, -100 = all killed)
# Settings in all cases: 10 µM unless noted
# T-47D breast = system: T-47D breast
# BT-549 breast = system: BT-549 breast
# MDA-MB-435 melanoma = system: MDA-MB-435 melanoma
# SW-620 colon = system: SW-620 colon
# MCF7 breast = system: MCF7 breast
# HCT-116 colon = system: HCT-116 colon
# HCC-2998 colon = system: HCC-2998 colon
# KM12 colon = system: KM12 colon
Compound,growth (T-47D breast),growth (BT-549 breast),growth (MDA-MB-435 melanoma),growth (SW-620 colon),growth (MCF7 breast),growth (HCT-116 colon),growth (HCC-2998 colon),growth (KM12 colon)
C=CCn1cc(-c2nc3ccccc3s2)c2cc(-c3ccc4c5c(cccc35)C(=O)N(CCN3CCNCC3)C4=O)ccc21,82.4%,91.3%,90.7%,26.8%,-65.8% (active),29.7%,87.5%,98.5%
Cc1ccc(-c2nc(C#N)c(S(=O)(=O)n3nc(-c4ccccc4)cc3N)o2)cc1,18.2%,96.8%,100%,31.8%,79.5%,63%,112%,107%
NC(N)=N/N=C/c1ccc(-c2ccc(-c3cc(Cl)cc(Cl)c3)s2)cc1,28.8%,95.7%,1.1% (active),-66.3% (active),-39.9% (active),-75.9% (active),-17.3% (active),-62.4% (active)
CCCCOc1ccc(/C=C2/SC(N3CCCC3)=NC2=O)cc1,65.9%,90.9%,95.6%,99.9%,107%,92.2%,109%,99.5%
CCCCCCN1CSC(=S)N(CCCCCC)C1,96.4%,100%,97.6%,94.2%,102%,86%,96.6%,103%
CC(C)CSc1nc(NN)c(C#N)c(-c2ccccc2)n1,87%,96.2%,101%,99.3%,88.2%,95.7%,95%,81.3%
CCN(CC)CCOc1ccc(/C(=C(/C)c2ccccc2)c2ccc(OC(C)=O)cc2)cc1,60.2%,69.1%,94.8%,95.5%,41.7%,79%,103%,102%
S=C(S)NCCc1c[nH]c2ccccc12,88%,92.6%,103%,101%,94.4%,96.1%,115%,96.7%
N#Cc1c(-c2ccccc2)cc(-c2ccccc2)n(CC(=O)NO)c1=O,14.9%,1.67% (active),49.8%,59.8%,21.9%,40.7%,86.5%,41.2%
COc1ccc(C(=O)N2NC(=O)/C(=C/c3ccccc3F)N=C2c2ccccc2)cc1,97.2%,106%,106%,111%,91.2%,102%,97.8%,106%
O=[N+]([O-])c1cccc(-c2nc3sccn3c2-c2ccnc(NCCCNS(=O)(=O)c3ccc(Cl)cc3)n2)c1,6.46% (active),30.2%,33.4%,90.1%,33.2%,53.3%,116%,39.2%
COc1ccc(-c2ccc(-c3ccc(C(=N)N)cn3)s2)cc1OC,84.6%,94.4%,103%,90.3%,84.9%,80.2%,109%,95.9%
COc1ccc2c(c1)[nH]c(=O)c1c3cc(OC)ccc3cn21,13.6%,36.8%,-9.37% (active),-2.37% (active),14.1%,-89% (active),32.1%,-13.1% (active)
CC(C)c1ccc2occ(C=C3C(=O)NC(=O)NC3=O)c(=O)c2c1,83.5%,92.4%,105%,91.6%,80.8%,76.5%,93.7%,117%
COc1cc(/C=N\NC(=O)CN2CCN(c3cc4c(cc3F)c(=O)c(C(=O)N/N=C/c3cc(OC)c(OC)c(OC)c3)cn4C3CC3)CC2)cc(OC)c1OC,-12.3% (active),-17.7% (active),-45.1% (active),6.11% (active),7.55% (active),-32.5% (active),-95.2% (active),-61.7% (active)
Cn1ccc(=O)c(S(N)(=O)=O)c1,93.9%,82%,103%,105%,111%,102%,102%,103%
O=C(O)COc1ccc(-c2cssc2=S)cc1,95.5%,116%,102%,107%,93.2%,109%,125%,109%
CCOC(=O)c1cn2c3c(cccc3c1=O)C(=O)/C(=C/c1cccc(Cl)c1Cl)C2,75.5%,91.6%,106%,102%,96.2%,105%,100%,108%
N[C@@H]1CCN(C(=O)c2cc3cc(Cl)c(F)c(F)c3[nH]2)C1,82.2%,1.7% (active),97.3%,96.6%,94.5%,92.8%,96.1%,98.8%
COc1cc(NC(N)=NCCC(C)(C)Oc2ccc(C(F)(F)F)cc2)ncc1C#N,-44.6% (active),40.4%,-91.2% (active),-79% (active),-71.1% (active),-88.4% (active),-86.6% (active),-51.7% (active)
Cc1nc2cncc(C#Cc3cncc(C(=O)Nc4ccc(CN5CCN(C)CC5)c(C(F)(F)F)c4)c3)c2nc1C,26.6%,37.6%,-1.99% (active),1.45% (active),19%,5.45% (active),30.7%,3.08% (active)
O=C(CN1CCN(c2cc3c(cc2F)c(=O)c(C(=O)N/N=C/c2ccccc2O)cn3C2CC2)CC1)N/N=C\c1ccccc1O,17.9%,45.5%,17.6%,36.6%,10%,15.6%,39.5%,18.3%
CCn1c2ccccc2c2cc(NC(=O)Nc3ccc([N+](=O)[O-])cc3C)ccc21,29.3%,79.2%,17.4%,51.9%,35.7%,31.6%,10.5%,26.5%
CC(C)(C)c1[nH]nc2c1C(c1cc3ccccc3[nH]c1=O)Nc1cc(C(=O)Nc3ccc(Cl)cc3)ccc1N2 (stereo unspecified),40%,63.9%,35.4%,66.3%,27.8%,45.6%,86.3%,50.2%
CCN1C(=O)N(CC)C2C1NN=c1s/c(=C\c3cccnc3)c(=O)n12 (stereo unspecified),53.4%,57.3%,-46.6% (active),26.5%,21.7%,15.8%,26.8%,19.5%
ClC(Cl)c1nc(-c2cccnc2)n2nc(-c3ccccc3)cc2n1,50.2%,68.4%,0.991% (active),0.424% (active),50.6%,0.678% (active),-68.7% (active),2.3% (active)
COc1cc(/C=C/C(=O)/C=C/c2cc(OC)c3c(c2)OCO3)cc2c1OCO2,88.6%,84.3%,-21.2% (active),11.5%,19.8%,-93.9% (active),14.6%,-17.1% (active)
